Only some compounds are listed: those with a hit (about 3.2% of all), similar ones and a draw of the others.
AMA1-RON2 inh = AMA1-RON2 (P. falciparum) interaction inhibition; hit rate 0.2% among 360,000; AlphaScreen AMA1-biotinylated RON2 peptide binding; Potency, µM (series often up to 58.2 µM), without a hit: top-dose activity change, negative = inhibition, most hits filed as inhibitors;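 note: 0% = vehicle wells and -100% = peptide control; nearly all actives have a fitted effect of over 45% in size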
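AMA1 (3D7) with his tag at 25 nM final met compounds first, then biotinylated RON2 peptide at 25 nM; detection used donor plus acceptor beads, 10 µg/mL apiece, read by AlphaScreen after 30 min at room temperature.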
Sm TGR block = inhibitors of Schistosoma mansoni thioredoxin glutathione reductase; Q962Y6; purified TGR, DTNB reduction, TNB absorbance 405 nm; Potency, µM (titrated, usually from 114 µM), inactives show at the top dose activity change, negative = inhibition, usual class: inhibitors; hit rate 3% among 360,000; note: nearly all actives have a fitted effect of over 60% in size
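TGR 20 nM + NADPH 100 uM (dispensed conc.), cpd preinc 15 min RT; start with NADPH (500 uM addition) then DTNB (15 mM addition). Kinetic TNB absorbance, 405 nm filter. Four-parameter Hill fit across titration.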
RE007 growth inh = less growth of the S. pombe RE007 Vpr strain; Potency, µM (doses to about 92.2 µM), inactives show at the top dose activity change, negative = less growth, most hits filed as inhibitors; hit rate 0.21% among 360,000; S. pombe RE007 Vpr strain, BacTiter-Glo ATP luminescence, 24 h; AID 651644; active = well fitted falling curve with a large enough effect; inconclusive = small, poorly fitted or top-dose-only effect; inactive = no such curve, though single readings can be large or run the other way; note: nearly all actives have a fitted effect of over 50% in size
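Fission yeast RE007 carrying one integrated HIV-1 vpr copy, seeded at OD 0.01 in PMG+AL medium with 23 nL pinned compound. Grown 24 h at 30 degrees; viability read by BacTiter-Glo luminescence after 5 min.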
LmPK inhibitor = blocks Leishmania mexicana pyruvate kinase activity; purified LmPK, Kinase-Glo ATP luminescence, 1 h; Potency, µM (doses to about 57.5 µM), for inactives: at the top dose activity change, negative = inhibition, usual class: inhibitors; hit rate 0.37% among 290,000; AID 1721
Target sequence (Q27686 whole entry, looked up): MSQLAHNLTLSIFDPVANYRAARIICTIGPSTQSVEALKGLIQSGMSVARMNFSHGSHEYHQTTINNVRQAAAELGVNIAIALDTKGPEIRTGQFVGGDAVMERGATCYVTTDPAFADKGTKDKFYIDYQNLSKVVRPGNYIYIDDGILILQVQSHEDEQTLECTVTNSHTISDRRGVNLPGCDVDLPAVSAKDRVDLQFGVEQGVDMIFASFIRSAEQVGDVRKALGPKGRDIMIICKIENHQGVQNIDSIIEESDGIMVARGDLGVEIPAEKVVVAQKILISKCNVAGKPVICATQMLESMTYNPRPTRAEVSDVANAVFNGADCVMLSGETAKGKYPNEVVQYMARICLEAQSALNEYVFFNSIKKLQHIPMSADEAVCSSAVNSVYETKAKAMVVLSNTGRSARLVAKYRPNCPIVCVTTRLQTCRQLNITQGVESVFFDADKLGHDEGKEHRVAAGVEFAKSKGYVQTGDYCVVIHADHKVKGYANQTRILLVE
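Screened at intermediate enzyme activity to detect both inhibitors and activators: LmPK at 0.1 nM, with a 0.5 nM enzyme column as activation reference. PEP 0.5 mM, ADP 0.1 mM; ATP detected by luminescence after 1 h.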
TbPYK inhibitor = blocks Trypanosoma brucei pyruvate kinase. Q57TT1. TbPYK enzyme, Kinase-Glo Plus ATP luminescence, 45 min. Potency, µM (series often up to 76.8 µM), for the others: top-dose activity, negative = inhibition, hits mostly inhibitors. hit rate 0.12% among 410,000; note: nearly all actives have a fitted effect of over 50% in size
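Luminescent Kinase-Glo Plus end-point after 45 min room-temperature reaction of T. brucei pyruvate kinase started with 130 uM ADP (final). Buffer TEA 50 mM pH 7.2 with KCl, MgCl2, BSA, Tween-20; titration-based qHTS with fitted concentration-effect curves.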
* marks the source's active call; other numbers are inactive results; u = inconclusive; x = no result shown; [ ] = remark or other dose. Unless noted, calls come from the whole dose curve; as a rule, active = well fitted curve in the direction sought with a large enough effect; inconclusive = small, poorly fitted or top-dose-only effect, or another doubt; inactive = no such curve, though single readings can be large; an effect the other way counts as inactive or inconclusive. Unless noted, % is set by controls: 0 for no effect and ±100 for the full control effect; potency is the fitted concentration of half-maximal effect.

SMILES	AMA1-RON2 inh	Sm TGR block	RE007 growth inh	LmPK inhibitor	TbPYK inhibitor
CCC(Sc1ccc(C(=O)O)cc1)C(=O)O (stereo not drawn)	0.0%	3.1%	15.2%	-2.8%	1.6%
CC(=O)CCc1oc2c([N+](=O)[O-])cccc2c1-c1ccc(C)o1	-24.0%	11.2µM*	-14.0%	-1.6%	-8.0%
O=C(Cn1ncc2ccc(Cl)cc21)NCc1ccc(F)cc1	x	5.6%	x	x	1.8%
O=C1NC(=O)N(Cc2ccc(F)cc2)C(=O)/C1=C\c1ccc(N2CCCC2)cc1	-22.4%	1.26µM*	12.6%	-1.4%	-7.4%
Cc1cccc(CNC(=O)c2ccc(NC(=O)N3CC(C)Sc4ccccc43)cc2)c1 (stereo not drawn)	x	3.4%	x	x	-5.4%
CCc1cccc(C)c1Nc1c(-c2ccc(SC)cc2)nc2sccn12	x	-4.0%	x	x	-9.7%
Cc1ccc(C(=O)OCC(=O)NCc2ccco2)cc1	5.3%	-4.8%	-6.6%	4.3%	-6.2%
Cc1ccc(NCC(=O)c2ccc([N+](=O)[O-])cc2)cc1	-25.9%	15.8µM*	-18.2%	-5.1%	-8.4%
CCN1/C(=C\C=C\C2=[N+](CC)c3ccccc3C2(C)C)C(C)(C)c2ccccc21	14.1µM*	-9.0%	u	10µM*	u
Cc1ccc(CNC(=O)c2cc3c(=O)n(Cc4cccnc4)ccc3nc2C)cc1	x	-0.2%	x	x	-7.0%
Cc1ccccc1OCCSc1nnc(-c2ccc([N+](=O)[O-])cc2)o1	x	10.0%	x	x	-2.6%
CCOC(=O)c1cc(-c2ccc(/C=C3/C(=O)NC(=O)C(C#N)=C3C)o2)ccc1Cl	-8.5%	7.94µM*	u	0.0%	u
Cc1cc(C)cc(NC(=S)NC2CC3CCCC(C2)N3C2CCCC2)c1 (stereo not drawn)	-7.0%	12.6µM*	-1.5%	9.9%	-2.6%
Oc1ccc(C2C[C@H]3CC[C@@H]2C3)cc1O (stereo partly drawn)	-22.0%	1µM*	2.4%	u	u
COC(=O)COc1ccc2c(c1)O/C(=C\c1ccco1)C2=O	-18.4%	17.8µM*	-12.4%	-5.2%	-9.4%
NC1=NC(=O)/C(=C/c2cccc(-c3ccc(S(N)(=O)=O)cc3)c2)S1	-6.3%	10µM*	-4.2%	-11.7%	-9.5%
CCC(OC(=O)c1ccco1)C(=O)NCc1ccco1 (stereo not drawn)	2.7%	0.0%	12.1%	-1.1%	1.2%
O=C(NCc1ccccc1Cl)C(=O)NCC(c1ccc2c(c1)OCO2)N1CCOCC1 (stereo not drawn)	x	3.8%	x	x	-3.0%
Cc1ccc2oc(C(=O)NCC(c3ccc(Cl)cc3)N3CCOCC3)c(C)c2c1 (stereo not drawn)	x	6.4%	x	x	0.4%
COc1ccccc1NC(=O)N1CCN(c2nnc(C)c3c(C)n(-c4ccccc4)nc23)CC1	x	5.7%	x	x	0.7%
CC(=O)Nc1ccc(N2C(=O)CC(Sc3nc(C)cc(C)n3)C2=O)cc1 (stereo not drawn)	-4.4%	50.1µM*	13.7%	2.7%	4.0%
CC1CCC/C(=C\Nc2ccc(O)cc2)C1=O (stereo not drawn)	1.2%	39.8µM*	4.0%	0.9%	-26.4%
COc1ccc(/C=C2/C(=O)NC(=O)N(C3CCCCC3)C2=O)cc1CSc1ccccn1	x	35.5µM*	x	13.0%	x
Cc1nc2c(C(=O)N(C)Cc3ccccc3)c[nH]n2c(=O)c1Cc1ccc(Cl)cc1	x	-14.1%	x	x	8.4%
CC(=O)NCc1ccc(C(=O)CSc2nnc(-c3ccncc3)n2Cc2ccccc2)o1	16.8%	35.5µM*	3.9%	3.1%	u
SMILES	AMA1-RON2 inh	Sm TGR block	RE007 growth inh	LmPK inhibitor	TbPYK inhibitor
COc1ccc(Nc2cnn(-c3nc4ccccc4s3)c(=O)c2Cl)cc1	-6.3%	1.26µM*	u	u	7.0%
Cc1ccc(NC(=O)c2ccc3nccnc3c2)c(C)c1	-8.7%	56.2µM*	-2.5%	0.3%	4.5%
COc1ccc(-c2cc(C(F)(F)F)n3ncc(C(=O)NCc4ccco4)c3n2)cc1	-2.1%	44.7µM*	u	0.5%	-6.5%
COc1ccc(CNC(=O)CN2N=C(c3ccccc3)CCC2=O)c(OC)c1	x	1.4%	x	x	5.7%
Cc1cc(C(=O)N2CC=C(c3ccccc3)CC2)c2ccccc2n1	11.9%	-0.5%	13.5%	x	4.2%
COc1ccc(CNC(=O)c2ccc(Cn3c(=O)c4cccn4c4cccnc43)cc2)cc1OC	x	8.4%	x	x	2.6%
CCOC(=O)c1c(-c2ccc(C)o2)csc1NC(=O)CSc1nncs1	-9.8%	4.47µM*	-19.0%	-4.6%	u
O=C(C1=C[C@@H](C2CCCCC2)C[C@@H](OCCCCO)O1)N1CCN(Cc2ccc3c(c2)OCO3)CC1	-14.9%	-1.1%	4.0%	3.6%	0.1%
Cc1ccc2nc(SCCCCOc3ccccc3)[nH]c2c1	3.2%	13.4%	56.2µM*	1.3%	1.3%
COc1ccc(-n2c(SCC(=O)N3CCC(C)CC3)nc3c([nH]c4ccccc43)c2=O)cc1	x	0.9%	x	x	-6.1%
CCOC(=O)c1c(C)[nH]c(C)c1S(=O)(=O)N1CCCC(C(=O)N2CCN(c3ccc(Cl)cc3)CC2)C1 (stereo not drawn)	x	7.4%	x	x	1.8%
COC(=O)CSc1nnc(-c2ccco2)n1Cc1ccco1	-6.3%	12.6µM*	-8.5%	5.2%	-24.0%
Cc1ccc(C(=O)c2ccc([N+](=O)[O-])cc2)cc1C	-10.0%	-16.7%	3.9%	2.5%	-13.0%
COc1ccc(N2Cc3ccc(C(=O)N/N=C\c4ccc(O)cc4O)cc3C2)cc1	x	28.2µM*	x	2.9%	x
Nc1c(N(Cc2ccco2)C(=O)c2ccc(Br)cc2)c(=O)[nH]c(=O)n1Cc1ccccc1	-2.5%	35.5µM*	2.5%	x	0.1%
CC(C)Sc1oc(-c2ccco2)nc1S(=O)(=O)c1ccc(F)cc1	-1.0%	17.8µM*	-19.9%	2.7%	-12.1%
O=C1C(Cl)=C(NCC2CCCO2)C(=O)N1c1ccccc1 (stereo not drawn)	12.1%	50.1µM*	-4.9%	2.4%	2.1%
CC(C)(C)n1nnnc1C(c1cccnc1)N1CCN(c2cccc(C(F)(F)F)c2)CC1 (stereo not drawn)	-12.0%	-12.2%	0.4%	2.6%	10.1%
COc1ccc(Cl)cc1NC(=O)CSc1nnc2[nH]c(=O)cc(C)n12	x	6.5%	x	x	0.6%
CCCN(C(=O)/C=C/c1ccco1)c1c(N)n(Cc2ccccc2)c(=O)[nH]c1=O	2.8%	44.7µM*	0.2%	6.3%	2.6%
CCN(CC)CCn1c2c(c(SCC(=O)Nc3cccc(C(C)=O)c3)nc1=O)CCCC2	-24.2%	44.7µM*	-12.7%	x	-3.4%
O=C(Nc1ccc2oc(=O)ccc2c1)c1ccc(-c2ccc(Cl)cc2)o1	-11.8%	-20.6%	-10.8%	0.0%	-13.4%
C=CCN(C(=O)Nc1ccc(Cl)cc1)C1CC(=O)N(c2ccc(OC)cc2)C1=O (stereo not drawn)	-0.3%	-11.9%	-7.8%	2.0%	1.5%
O=C(c1[nH]ncc1-c1ccccc1)C1CO1 (stereo not drawn)	0.0%	u	-6.5%	-2.8%	3.7%

Source: PubChem (National Center for Advancing Translational Sciences (NCATS))
